Screening results from PubChem BioAssay.
An excerpt weighted towards active compounds, which were near 3.4% of everything screened.
ADAM17 inh: ADAM17 inhibitors, primary screen, biochemical, QFRET. Disintegrin and metalloproteinase domain-containing protein 17 (Homo sapiens), P78536. recombinant ADAM17, EDANS/DABCYL FRET peptide cleavage. inhibition, % at 6.95 µM. actives 0.83% (n = 370,000);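 active means inhibition above the mean of compounds lying between control limits plus 3 SD, set per campaign, cut at about 8.5% in these data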;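 further: 0% = DMSO-only wells as the low control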
ADAM10 inh: human ADAM10 inhibitors, primary screen, biochemical, QFRET, HTS. recombinant ADAM10, EDANS/DABCYL FRET peptide cleavage, 3 h. actives 0.62% (n = 370,000). Disintegrin and metalloproteinase domain-containing protein 10 (Homo sapiens), O14672. AID 720582, 2013. inhibition, % at 7 µM;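 active means inhibition above a per-campaign cutoff equal to the mean of compounds falling between control-based bounds plus 3 SD, cut at about 20% in these data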;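 further: 0% = DMSO wells while the 100% control is not disclosed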
Target sequence (O14672 214-748 limits assumed): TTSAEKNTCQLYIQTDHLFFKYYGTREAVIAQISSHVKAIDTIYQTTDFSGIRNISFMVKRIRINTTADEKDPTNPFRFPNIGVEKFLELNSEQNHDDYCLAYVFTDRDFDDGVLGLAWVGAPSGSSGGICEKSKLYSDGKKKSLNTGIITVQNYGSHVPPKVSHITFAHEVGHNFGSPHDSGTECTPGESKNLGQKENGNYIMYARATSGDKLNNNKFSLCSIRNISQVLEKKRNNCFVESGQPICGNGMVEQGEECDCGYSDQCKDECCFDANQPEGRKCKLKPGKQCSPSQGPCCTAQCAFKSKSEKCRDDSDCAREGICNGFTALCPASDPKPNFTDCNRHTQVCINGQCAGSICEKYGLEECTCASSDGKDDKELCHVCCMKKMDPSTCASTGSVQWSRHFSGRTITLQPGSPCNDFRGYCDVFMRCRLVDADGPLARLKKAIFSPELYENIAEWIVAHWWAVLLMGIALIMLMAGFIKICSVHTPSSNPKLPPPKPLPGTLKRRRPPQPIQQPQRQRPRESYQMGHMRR
proKLK7 act: proKLK7 zymogen activators, primary screen, biochemical, fluorescence intensity. actives 0.9% (n = 370,000). purified proKLK7, EDANS-DABCYL substrate fluorescence; 100% is mature enzyme control, 0% vehicle. activation, % at 7 µM;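 active means activation above the mean of all tested compounds plus 3 SD, computed per campaign excluding outliers beyond control limits, cut at about 13% in these data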
HGIII-sPLA2 inh: human group III sPLA2 inhibitors, primary screen, biochemical, QFRET, BODIPY PC-A2 liposome substrate. Group 3 secretory phospholipase A2 (Homo sapiens), Q9NZ20. QFRET BODIPY PC-A2 liposome hydrolysis, fluorescence. inhibition, % at 12.2 µM. actives 0.56% (n = 370,000). AID 743126, 2013;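 active means inhibition above mean plus 3 SD of compounds lying within the high and low control bounds, cut at about 19% in these data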;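 further: 0% = median of test compound wells and 100% = no enzyme DMSO wells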
PLC-beta3 inh: human PLC-beta3 inhibitors, primary screen, biochemical, fluorescence | actives 0.18% (n = 370,000) | AID 720704, 2013 | inhibition, % at 12.2 µM | Purified PLC-beta3, fluorogenic substrate; in the data active means inhibition above about 11%;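 further: 0% = median of compound wells on plate and 100% = full blocker control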
PLCg1 inh: PLC-gamma1 enzyme inhibitors, primary screen, biochemical, fluorescence, purified enzyme; fluorogenic substrate; actives 0.84% (n = 370,000); 1-phosphatidylinositol 4,5-bisphosphate phosphodiesterase gamma-1 (Homo sapiens), P19174; inhibition, % at 12.2 µM; AID 720700, 2013; in the data active means inhibition above about 9.5%
ADAM10 confirm: human ADAM10 inhibitors, confirmation, biochemical, QFRET, triplicate. shares compounds with ADAM10 inh. ADAM10 QFRET peptide cleavage, EDANS fluorescence. inhibition, % at 6.95 µM. actives 1% (n = 2,100);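 active means inhibition above about 20% chosen separately for each screening run, limit read from the data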;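 further: 0% = DMSO wells and 100% = marimastat wells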
ADAM17 counter: ADAM17 inhibitors, counter-screen for ADAM10 exosite inhibitor project, biochemical, QFRET, high throughput | inhibition, % at 6.95 µM | AID 743214, 2013 | shares compounds with ADAM10 inh | ADAM17 QFRET peptide cleavage, EDANS fluorescence | actives 0.5% (n = 2,100);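 active means mean triplicate inhibition above the solvent-only control wells' mean plus 3 SD, cut at about 12% in these data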;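 further: 0% = DMSO wells and 100% = marimastat wells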
Numbers without * were called inactive.

How did CCCC/C(C)=N/NC(=O)CN(c1ccc(Br)cc1)S(=O)(=O)c1ccccc1 do in these assays?
ADAM17 inh: -5; ADAM10 inh: -2; proKLK7 act: 0; HGIII-sPLA2 inh: 6; PLC-beta3 inh: -1; PLCg1 inh: -2

What do the screens show for `Cc1ccc(N=C(NOCc2ccc(Cl)cc2Cl)c2nonc2N)c(C)c1`?
ADAM17 inh: 5; ADAM10 inh: 21*; proKLK7 act: 0; HGIII-sPLA2 inh: -18; PLC-beta3 inh: -1; PLCg1 inh: -27; ADAM10 confirm: 7; ADAM17 counter: 2

Results for CSC1=C(C#N)C(C)C2=C(CC(C)(C)CC2=O)N1 (stereo not given) ?
ADAM17 inh: -14; ADAM10 inh: -24; proKLK7 act: 2; HGIII-sPLA2 inh: 7; PLC-beta3 inh: -62; PLCg1 inh: -52

Results for Cc1cc(C)nc(SCCN(C)C)n1 ?
ADAM17 inh: -2; ADAM10 inh: 4; proKLK7 act: 0; HGIII-sPLA2 inh: 3; PLC-beta3 inh: 4; PLCg1 inh: 3

Results for O[C@@H](Cc1ccccc1)[C@@H](/C=C/c1ccccc1)N(Cc1ccccc1)Cc1ccccc1 ?
ADAM17 inh: -3; ADAM10 inh: -1; proKLK7 act: 0; HGIII-sPLA2 inh: -8; PLC-beta3 inh: -2; PLCg1 inh: -2

What do the screens show for `CC(=NNC(=S)Nc1ccccc1)c1ccccn1`?
ADAM17 inh: 13*; ADAM10 inh: 26*; proKLK7 act: -1; HGIII-sPLA2 inh: 21*; PLC-beta3 inh: 6; PLCg1 inh: 6; ADAM10 confirm: 48*; ADAM17 counter: 43*

How did CC1CCN(CCCNC(=O)CN2CCN(Cc3ccc(Cl)cc3)C2=O)CC1 do in these assays?
ADAM17 inh: -1; ADAM10 inh: 49*; proKLK7 act: 0; HGIII-sPLA2 inh: 11; PLC-beta3 inh: 0; PLCg1 inh: -1; ADAM10 confirm: 3; ADAM17 counter: 1

How did CC(C)(C)NC(=O)C(c1ccc(-c2ccccc2)cc1)n1c(=O)c(-c2ccco2)nc2ccccc21 (stereo not given) do in these assays?
ADAM17 inh: -3; ADAM10 inh: -11; proKLK7 act: -1; HGIII-sPLA2 inh: 3; PLC-beta3 inh: -39; PLCg1 inh: -30

How did Cc1ccc(NC(=O)CSc2nc(NS(=O)(=O)c3ccc(C)cc3)cc(=O)[nH]2)cc1 do in these assays?
ADAM17 inh: 7; ADAM10 inh: 23*; proKLK7 act: 0; HGIII-sPLA2 inh: -47; PLC-beta3 inh: -2; PLCg1 inh: 1; ADAM10 confirm: 8; ADAM17 counter: 1

What do the screens show for `Cc1cc(C)c(C(=O)OCC(=O)Nc2cccc(S(=O)(=O)N3CCCCC3)c2)c(C)c1`?
ADAM17 inh: 13*; ADAM10 inh: 28*; proKLK7 act: 0; HGIII-sPLA2 inh: -39; PLC-beta3 inh: 0; PLCg1 inh: 1; ADAM10 confirm: 8; ADAM17 counter: 4

What do the screens show for `CCNC(=S)NNC(=O)c1cc(-c2ccc(OC)cc2)nc2ccccc12`?
ADAM17 inh: -50; ADAM10 inh: -176; proKLK7 act: 7; HGIII-sPLA2 inh: 7; PLC-beta3 inh: -462; PLCg1 inh: -386

Results for Clc1ccccc1CN(Cc1ccccc1)c1ncnc2nc[nH]c12 ?
ADAM17 inh: 6; ADAM10 inh: 20*; proKLK7 act: 0; HGIII-sPLA2 inh: -24; PLC-beta3 inh: 1; PLCg1 inh: 0; ADAM10 confirm: 7; ADAM17 counter: 3

Results for O=C(N/C=N/OCc1ccc(Cl)cc1Cl)NOCc1ncc(C(F)(F)F)cc1Cl ?
ADAM17 inh: 11*; ADAM10 inh: 20*; proKLK7 act: 1; HGIII-sPLA2 inh: -24; PLC-beta3 inh: -1; PLCg1 inh: 4; ADAM10 confirm: 11; ADAM17 counter: 3

How did O=C(Nc1ccc(S(=O)(=O)Nc2nccs2)cc1)c1cc(-c2ccccc2)nc2ccccc12 do in these assays?
ADAM17 inh: 8; ADAM10 inh: 27*; proKLK7 act: 0; HGIII-sPLA2 inh: -73; PLC-beta3 inh: 0; PLCg1 inh: 2; ADAM10 confirm: 9; ADAM17 counter: 2

How did CC(C)c1cc(C(C)C)c(S(=O)(=O)N2CCC(C(=O)NCC3COCCO3)CC2)c(C(C)C)c1 (stereo not given) do in these assays?
ADAM17 inh: 4; ADAM10 inh: -3; proKLK7 act: 0; HGIII-sPLA2 inh: -12; PLC-beta3 inh: 0; PLCg1 inh: -3

What do the screens show for `COC(=O)c1cc(-c2ccccc2)c(=O)n2c1CCC2`?
ADAM17 inh: -4; ADAM10 inh: -14; proKLK7 act: 0; HGIII-sPLA2 inh: -3; PLC-beta3 inh: -2; PLCg1 inh: -4

Results for O/N=C(/c1ccc(F)cc1)C1CC1c1c(F)cccc1Cl (stereo not given) ?
ADAM17 inh: 4; ADAM10 inh: 26*; proKLK7 act: 0; HGIII-sPLA2 inh: 1; PLC-beta3 inh: -1; PLCg1 inh: 2; ADAM10 confirm: 3; ADAM17 counter: 1

Results for Cc1ccc(C)c(OCC(=O)Nc2ccc3c(c2)OCO3)c1C ?
ADAM17 inh: 7; ADAM10 inh: 20*; proKLK7 act: 1; HGIII-sPLA2 inh: -5; PLC-beta3 inh: -1; PLCg1 inh: 12*; ADAM10 confirm: 1; ADAM17 counter: 0

How did CCOc1ccc(CNC2CCCCCCC2)cc1OC do in these assays?
ADAM17 inh: 2; ADAM10 inh: -9; proKLK7 act: -1; HGIII-sPLA2 inh: 9; PLC-beta3 inh: -2; PLCg1 inh: -2

Results for COc1ccccc1C(=O)NC(=S)Nc1cccc2cc(O)ccc12 ?
ADAM17 inh: 6; ADAM10 inh: 25*; proKLK7 act: 2; HGIII-sPLA2 inh: -38; PLC-beta3 inh: -10; PLCg1 inh: 1; ADAM10 confirm: 9; ADAM17 counter: 3
